# Source: PubChem (National Center for Advancing Translational Sciences (NCATS))
# Six1-Eya2 blk = Six1/Eya2 interaction inhibition | Q15475+O00167 | AlphaScreen GST-Six1/His-Eya2 binding, biochemical; stronger effect = lower value | activity change, % (test concentration not listed) | 360,000 compounds, 0.56% hits | AID 651725; in the data active means activity change below about -65%; inconclusive means mostly about -30% to -63%
#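 GST-Six1 + His-Eya2 (5X stock: 250/500 nM); Tris pH 8.0, 300 mM NaCl, 0.05% BSA, 0.02% Tween 20; GSH donor/Ni acceptor beads; 1 h 37 °C dark; AlphaScreen readout.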
# CtBP-E1A inh = CtBP/E1A binding inhibition. activity change, % (test concentration not listed). AID 651724. 340,000 compounds, 0.49% hits. AlphaScreen GST-E1A/His-CtBP binding, 1536-well; stronger effect = lower value; in the data active means activity change below about -65%; inconclusive means mostly about -30% to -63%
#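 AlphaScreen with 125 nM GST-E1A and 125 nM His-CtBP (5X stocks) in Tris pH 8.0, 300 mM NaCl, BSA, Tween 20, TCEP. Compounds preincubated 2 h at 37 deg C, then glutathione donor/nickel acceptor beads added for 1 h at 37 deg C in dark.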
# IL-1B inflam inh = inhibitors of inflammasome signaling (IL-1 beta secretion) | THP-1 LPS/ATP IL-1B secretion, AlphaLISA, 16 h; stronger effect = lower value | activity change, % at 57.5 µM | 360,000 compounds, 4.7% hits; in the data active means activity change below about -50%; inconclusive means mostly about -30% to -49%
#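 THP-1 cells pretreated 1 hr with compounds (up to 57.5 uM final), then stimulated with LPS (250 ng/mL final) plus ATP (1.25 mM final); secreted IL-1B measured by AlphaLISA after 16 hr, decreased signal indicating inhibition.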
# DT40 TDP1 CPT = DT40-hTDP1 cell growth loss with CPT. Potency, µM (doses to about 46.2 µM), without a hit: at the top dose activity change, negative = growth inhibition, most hits filed as inhibitors. chicken DT40 Tdp1-/-;hTDP1 cells + 20 nM CPT, ATP luminescence, 48 h. 420,000 compounds, 12% hits; further: potency means the concentration at half of the fitted maximal effect; nearly all actives have a fitted effect of over 55% in size
#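 Chicken DT40 Tdp1-/- cells complemented with human TDP1, 400 cells/well, exposed to compounds plus 20 nM camptothecin for at least 48 h at 37 C; viability read as ATP content by CellTiter-Glo luminescence.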
# TDP1 inh = blocks human tyrosyl-DNA phosphodiesterase 1. AID 485290. 350,000 compounds, 0.28% hits. Q9NUW8. recombinant TDP1, AlphaScreen DNA substrate cleavage. Potency, µM (highest dose often 130 µM), for the others: at the highest dose activity change, negative = inhibition, actives largely listed as inhibitors; further: potency means the concentration at half of the fitted maximal effect; nearly all actives have a fitted effect of over 40% in size
# Target sequence (Q9NUW8 whole entry, looked up): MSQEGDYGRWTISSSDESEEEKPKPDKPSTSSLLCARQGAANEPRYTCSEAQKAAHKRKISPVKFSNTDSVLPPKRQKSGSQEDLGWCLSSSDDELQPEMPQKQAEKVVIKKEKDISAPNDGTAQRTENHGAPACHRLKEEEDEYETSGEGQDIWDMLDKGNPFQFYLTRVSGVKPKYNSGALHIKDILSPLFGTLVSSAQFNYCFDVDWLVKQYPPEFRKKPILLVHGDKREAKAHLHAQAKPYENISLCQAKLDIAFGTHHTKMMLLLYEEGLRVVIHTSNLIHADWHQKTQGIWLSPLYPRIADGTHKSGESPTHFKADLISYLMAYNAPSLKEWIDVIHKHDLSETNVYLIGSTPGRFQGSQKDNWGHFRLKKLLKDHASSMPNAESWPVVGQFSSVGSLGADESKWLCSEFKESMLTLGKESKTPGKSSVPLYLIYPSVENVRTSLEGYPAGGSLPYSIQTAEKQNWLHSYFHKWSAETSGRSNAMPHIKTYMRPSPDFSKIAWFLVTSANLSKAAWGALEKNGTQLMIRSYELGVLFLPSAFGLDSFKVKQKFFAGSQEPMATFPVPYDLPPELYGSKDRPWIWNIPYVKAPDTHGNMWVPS
#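 Recombinant E. coli-expressed Tdp1 (1 nM) preincubated with compound 15 min at RT, then 5'-biotin/3'-phosphotyrosine-FITC DNA substrate (15 nM) added for 5 min. AlphaScreen beads (10 ug/ml) added, 10 min RT; tyrosine-FITC cleavage read as signal loss.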
# TDP1 cell noCPT = qHTS for Inhibitors of human tyrosyl-DNA phosphodiesterase 1 (TDP1): qHTS in cells in absence of CPT. Potency, µM (titrated, usually from 46.2 µM), for the others: at the highest dose activity change, negative = growth inhibition, actives largely listed as inhibitors. DT40 Tdp1-/- hTDP1 cells, no CPT, ATP luminescence, 48 h. 420,000 compounds, 15% hits. AID 686978, 2013; further: potency means the concentration at half of the fitted maximal effect; nearly all actives have a fitted effect of over 55% in size
#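 Growth of hTDP1-complemented DT40 Tdp1-knockout cells is measured by ATP luminescence after at least 48 hr compound exposure at 37 °C, with DMSO substituting for the 20 nM CPT used in the parallel screen.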
# An asterisk follows results filed as active; ? = inconclusive; . = no result given; [ ] = dose if it differs, or a comment. The list is not random: actives were taken first. Their share in the collection is about 18%. Unless noted, the call rests on the fitted dose curve; in most records, active means well fitted curve in the direction sought with a large enough effect; inconclusive means small, poorly fitted or top-dose-only effect, or another doubt; inactive means no such curve, though single readings can be large; an effect the other way counts as inactive or inconclusive. On the % scale 0 is the no-effect control and ±100 the full control effect.
SMILES,Six1-Eya2 blk,CtBP-E1A inh,IL-1B inflam inh,DT40 TDP1 CPT,TDP1 inh,TDP1 cell noCPT
COc1ccc(O)c(CN2CCC3(CCC(CNC(=O)c4ccccc4)O3)CC2)c1 (centres undefined),.,.,.,2.7%,.,?
COC(=O)c1ccccc1N(C)C(=O)C12CCC(C)(C(=O)O1)C2(C)C (centres undefined),17.9,-0.4,-7.5,9.4%,4.4%,-4.2%
Cc1ccc(S(=O)(=O)N2C[C@H]3N(C(=O)OC(C)C)N(C(=O)OC(C)C)C[C@H](OC(=O)NCc4ccco4)[C@@]3(O)C2)cc1,2.4,1.0,-1.7,?,.,23.1µM*
Cc1ccc(NC(=O)CS(=O)CC(=O)N(CC(=O)NC2CCCC2)c2cc(C)ccc2C)cc1 (centres undefined),3.8,-0.1,-10.8,-10.3%,-2.0%,-9.0%
O=C(Nc1cc(-c2ccccc2)nn1-c1c(Cl)cccc1Cl)c1ccc(F)cc1,-5.5,1.5,-25.1,20.6µM*,0.9%,18.4µM*
CCc1ccc(S(=O)(=O)ON2C(=O)c3ccccc3C2=O)cc1,7.3,-16.2,-28.0,7.31µM*,0.0%,11.6µM*
O=C(NCc1nnc2n1CCN(Cc1cc(F)cc(F)c1)CC2)c1cccc(F)c1,.,.,.,4.11µM*,.,4.61µM*
CCn1c(SCC(=O)Nc2cc(C)on2)nnc1-c1cccs1,1.5,-1.6,-15.4,-0.5%,-10.4%,-4.5%
CC/C(=N\NC(C)=O)c1ccc(OC(F)F)cc1,.,.,.,.,-1.8%,.
O=C(/C=C/c1ccc(F)cc1)c1cc(Br)ccc1O,15.1,16.4,-56.8*,-4.1%,.,-22.3%
CCOc1cc(N2CCOCC2)c(OCC)cc1NC(=O)CSc1ncn[nH]1,12.2,8.6,4.6,-0.5%,-10.0%,3.3%
OCC(Cc1ccccc1)Nc1c2ccccc2nc2ccccc12 (centres undefined),0.1,5.9,-52.4*,?,-2.7%,16.4µM*
O=C(NCc1ccc(F)cc1)c1cc(C2CCCCN2C(=O)CCCc2ccccc2)on1 (centres undefined),-2.8,1.4,?,?,.,23.1µM*
CN(C)c1ccc(/C=C/c2ccnc3ccc(Cl)cc23)cc1,.,.,.,?,.,12.6µM*
COc1ccc(N2CCN(C(CNC(=O)C(=O)NCCCO)c3ccco3)CC2)cc1 (centres undefined),-0.9,.,-1.8,1.1%,5.0%,-6.1%
CC(C)(C)N(Cc1ccccc1)C(=O)COC(=O)C1CCN(c2ccc(C(F)(F)F)cn2)CC1,3.1,15.2,1.8,?,-6.2%,14.6µM*
CC(C)CNC(=O)CC1Nc2ccccc2NC1=O (centres undefined),2.0,6.0,-8.5,14.3%,-8.2%,-16.8%
Cn1ccc(C(=O)NC(=S)Nc2ccc([N+](=O)[O-])cc2O)n1,-27.6,-5.6,-12.8,-6.6%,6.2%,-5.2%
O=C(N/N=C/c1cc([N+](=O)[O-])ccc1O)C1CC1,-85.3*,-25.8,72.3,?,6.2%,18.4µM*
CN(C)Cc1csc(NC(=O)Nc2cccc(C(F)(F)F)c2)n1,5.8,3.2,-6.7,14.6µM*,.,18.4µM*
OCCCCNCc1ccc(OCc2ccc(Cl)cc2)cc1,-10.1,-15.2,-3.1,?,-1.0%,?
O=C(c1ccccc1)N1N=C(c2ccccc2O)CC1c1ccccc1 (centres undefined),-2.7,3.8,12.7,20.6µM*,.,?
O=C1C=CC(=O)C(CNc2ccc(C(=O)OCc3ccccc3)cc2)=C1,-17.4,-14.7,-100.2*,5.8µM*,.,4.11µM*
COCn1c2ccccc2c2nnc(C(=O)O)nc21,.,.,.,.,11.1%[21 µM],.
CCOc1ccccc1C(=O)N(CN1CCCC1=O)c1cccc(Cl)c1,-3.6,-0.3,21.6,14.6µM*,7.8%,9.2µM*
SMILES,Six1-Eya2 blk,CtBP-E1A inh,IL-1B inflam inh,DT40 TDP1 CPT,TDP1 inh,TDP1 cell noCPT
O=C1NC[C@@H](Cc2ccc(O)cc2)N(CCCCC2CCCCC2)C1=O,7.4,-3.9,0.0,-19.1%,.,?
Cc1ccc(C(=O)N/N=C\c2ccc(Br)o2)o1,-15.6,-19.1,-28.4,-12.4%,2.0%,2.2%
CCCn1c(N)c(C(=O)CSc2n[nH]c(-c3ccccc3F)n2)c(=O)n(C)c1=O,-4.7,.,42.7,20.6µM*,-0.5%,23.1µM*
Cc1cc(=O)[nH]c(Cc2ccc(OC(C)C)cc2)n1,4.5,10.7,22.9,3.3%,2.5%,-6.4%
CCSc1ccc(C(=O)Nc2ccc(Br)cn2)cc1[N+](=O)[O-],-8.5,.,-28.0,-8.7%,-2.6%,?
COC(=O)c1ccc(CSC2=NC[C@@H]3[C@@H]4C(=O)N(Cc5ccccc5)C(=O)[C@@H]4[C@](Cc4ccccc4)(C(=O)OC)N23)cc1,-8.0,0.1,62.4,?,-0.4%[56.1 µM],?
C/C=C(/C)C(=O)O[C@@H]1c2cc(OC)c(OC)c(OC)c2-c2c(cc3c(c2OC)OCO3)C[C@H](C)[C@]1(C)O,-2.2,5.0,12.2,-24.4%,3.5%,?
Cc1noc(C)c1C(=O)OCC(=O)NC(c1ccccc1)c1ccccc1,-1.1,3.9,-4.0,?,3.0%,-15.2%
COc1cc(C(=O)N=C2SC3CS(=O)(=O)CC3N2c2ccccc2)cc(OC)c1OC (centres undefined),4.4,6.0,10.3,-1.4%,0.6%,4.5%
c1ccc(C(c2ccccc2)N2CCC3(CCNCC3)CC2)cc1,.,.,.,5.8µM*,.,2.59µM*
CC(=O)Nc1ccc(CN(C)c2c(C)nc3ccc(C(=O)N(C)Cc4ccco4)cn23)cc1,-9.2,-4.6,10.4,16.4µM*,.,?
O=C(NCc1ccc(F)cc1)c1ccc(CS(=O)(=O)c2ccc(Br)cc2)o1,0.3,.,?,?,.,10.3µM*
COc1ccc(/C=C2/CCCC(CN(C)C)C2=O)cc1 (centres undefined),-7.5,6.2,-72.1*,0.517µM*,.,0.581µM*
CCCCNC(=O)C[C@@H]1C[C@@]2(C(=O)OC)CCCCC=C2N(Cc2ccco2)C1=O,-1.4,-0.6,24.9,?,.,?
c1ccc(-c2cncnc2)nc1,14.3,-17.0,23.9,2.2%,1.1%,-8.0%
Cc1csc(N(C(=O)Cc2ccccc2F)c2ccccc2)n1,0.0,7.9,-4.0,?,-2.3%,23.1µM*
COc1ccccc1CCn1cnc(C)c1CC(C)C,-3.6,0.0,3.6,11.6µM*,.,6.51µM*
